Shown are actives, neighbours in structure and some others; about 8.7% of the full set was active somewhere.
Smad3 inh = Smad3 (human) transcription factor binding inhibition; AID 630; P84022; TR-FRET Smad3/Dy647-FoxH1 peptide binding, europium anti-His; inhibition, % at 25 µM; actives 0.29% (n = 88,000);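 active means compounds that reduce the energy-transfer binding signal between the protein and its labelled peptide by more than half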
Target sequence (P84022 whole entry, looked up): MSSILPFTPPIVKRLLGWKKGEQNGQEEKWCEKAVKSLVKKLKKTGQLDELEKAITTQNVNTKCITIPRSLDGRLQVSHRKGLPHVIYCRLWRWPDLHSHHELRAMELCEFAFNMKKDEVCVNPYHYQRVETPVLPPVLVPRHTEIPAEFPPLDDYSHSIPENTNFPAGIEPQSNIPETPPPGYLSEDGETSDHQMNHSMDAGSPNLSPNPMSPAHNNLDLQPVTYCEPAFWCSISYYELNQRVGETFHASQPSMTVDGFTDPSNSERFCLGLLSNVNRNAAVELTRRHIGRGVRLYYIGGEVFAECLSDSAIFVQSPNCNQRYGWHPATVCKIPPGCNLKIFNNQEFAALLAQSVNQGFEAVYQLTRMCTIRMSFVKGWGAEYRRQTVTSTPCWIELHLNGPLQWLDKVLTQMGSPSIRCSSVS
PostGolgi yeast = growth inhibition of a yeast mutant, post-Golgi transport screen. post-Golgi transport phenotypic cell assay. inhibition, % at 10 µM. actives 0.9% (n = 98,000);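 further: yeast cells grown in 1536-well plates; yeast grown about 18 h at 30C before absorbance read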
DAT uptake mod = modulates human dopamine transporter uptake under cocaine; Q01959; LLC-PK1 hDAT cells, [14C]-dopamine uptake with cocaine IC80; actives deviate in either direction; B-score at 10 µM; actives 1.3% (n = 110,000); AID 449768;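 active means Z score or B-score, a plate-position-corrected score, falls beyond the plate's 99.7% confidence bounds, in either direction; inactive means both scores lie inside the 99.7% bounds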
PostGolgi ctrl = inhibits growth of the yeast control strain; efflux-deficient yeast background strain, growth absorbance A615, 16 h; inhibition, % at 10 µM; AID 738; actives 5% (n = 98,000)
Cav32 inh = blocks human Cav3.2 T-type calcium channel; AID 449739; B-score at 10 µM; actives 4% (n = 100,000); Cav3.2-expressing cells, Fluo-4 calcium fluorescence FDSS; stronger effect = lower value; O95180;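 active means single-dose well whose peak fluorescence ratio is a statistical outlier from its plate by either plate-standardised score or position-corrected B-score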
TNAP act mid DEA = activates human TNAP at intermediate phosphate acceptor concentration. purified TNAP, CDP-star luminescence, 100 mM DEA, 30 min; stronger effect = higher value; scale: 0 levamisole-inhibited, 1 vehicle-only enzyme. activation factor at 20 µM. 64,000 tested, under 10 active. AID 813;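 active means activation factor of at least 2 at 20 µM, relative to controls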
A number is an active result; – = inactive; · = no result given. Unless noted, no stated cut-off is given here; in the data, active means inhibition above about 30%; inactive means the rest.

SMILES	Smad3 inh	PostGolgi yeast	DAT uptake mod	PostGolgi ctrl	Cav32 inh	TNAP act mid DEA
CC(C)COc1ccc(CNC(=S)NCc2ccccc2)cc1	·	–	–	–	-5.6	·
CC(C)Nc1nc(NC(C)C)nc(N(C)C#N)n1	–	–	–	–	–	–
CCCCCC/C(=N/O)c1ccccn1	–	–	–	40.4	–	–
COc1ccccc1N1CCN(C(=O)c2cccc(N3C(=O)NC4CC3(C)Oc3ccccc34)c2)CC1 (stereo not given)	–	–	–	–	-3.9	–
O=C(Nc1ccc(Cl)cc1)N1CCC(c2nc(-c3cccs3)no2)CC1	–	·	–	44	–	–
CCOP(=O)(c1ccc(N(C)C)cc1)C(O)c1ccccc1OC (stereo not given)	–	–	–	–	–	–
CCOC(=O)c1nc(N2CCN(C(=O)OCC)CC2)c2c3c(sc2n1)CCCC3	–	–	3.21	37.3	–	–
Oc1ccc(Oc2ccc3c(C(F)(F)F)cc(C(F)(F)F)nc3n2)cc1	·	–	–	–	-6.9	·
O=C(Nc1ccc(Br)cc1)c1cccnc1N1CCCCC1	–	–	–	32.2	–	·
O=C1c2ccccc2C(=O)c2c1cccc2N1CCOCC1	·	–	–	–	–	·
O=[N+]([O-])c1ccc2nc(/C=C/c3ccc(Cl)cc3)[nH]c2c1	·	47.4	–	74.5	–	·
Cc1cc(C)n(-c2nc3c(c(=O)[nH]c(=O)n3C)n2Cc2ccccc2)n1	–	–	–	–	–	–
COc1ccc(S(=O)(=O)Nc2ccc3c(c2)OCO3)cc1C	–	–	–	–	–	·
CC(=O)OC1=C(O)C(=O)c2ccccc2C1=O	·	·	–	·	–	·
CC(C)(C)NC(=O)CSc1nncn1NCc1ccccc1	–	–	–	–	–	–
CCn1c(N)nc2ccccc21	–	–	–	–	–	–
COc1ccccc1Oc1cc(C#N)c(C#N)cc1-n1nnc2ccccc21	·	–	·	30	·	–
O=C(C#Cc1ccccc1)c1cccc([N+](=O)[O-])c1	–	–	–	48.5	–	·
COc1ncnc2c1cnn2-c1ccccc1	–	–	–	–	–	·
CCN1CCN(c2nc(SC)nc3sc4c(c23)CC(C)(C)OC4)CC1	–	–	–	–	–	–
COc1ccc(CNC(=O)COC(=O)C2=COCCO2)cc1	–	37.3	–	–	–	·
O=C(CSc1nnc(-c2ccc(F)cc2)o1)Nc1ccccc1N1CCOCC1	–	·	3.3	·	–	·
Cc1sc2ncnc(NCC3CCCO3)c2c1C (stereo not given)	–	–	–	–	-7.6	·
Cc1nnc(SCCN2CCOCC2)n1-c1cccc(Cl)c1	–	–	–	–	–	–
CCOC(=O)C1CCCN(C(=O)C2CCN(S(=O)(=O)N3CCC4(CC3)OCCO4)CC2)C1 (stereo not given)	–	–	–	–	·	–
SMILES	Smad3 inh	PostGolgi yeast	DAT uptake mod	PostGolgi ctrl	Cav32 inh	TNAP act mid DEA
COc1ccc(CCNC(=O)C2CCCN(c3nn4c(=O)cc(C)nc4s3)C2)cc1OC (stereo not given)	–	–	–	–	–	–
COc1ccc(C2c3c(ccc4ccccc34)Oc3ncn4nc(CO/N=C/c5ccccc5)nc4c32)cc1 (stereo not given)	–	–	–	–	-4.6	·
COc1ccc(-c2nc(-c3cccs3)c(-c3cccs3)[nH]2)cc1OC	–	–	–	38	–	·
CCCN(CCC)CCCNC(=O)c1cc2cc3ccc(OC)cc3nc2o1	–	–	–	40	–	–
Cc1ccc(NC(=S)NC(NC(=O)c2ccco2)C(Cl)(Cl)Cl)cc1 (stereo not given)	–	–	–	–	–	·
Oc1[nH]c2ccccc2c1C=Nc1ccc2c(c1)OCCO2	–	–	–	–	–	–
C/C=C1\COC(C(=O)NCc2ccccc2)(C(F)(F)F)C=C1C=C1CCCCC1 (stereo not given)	·	·	–	·	-4.32	·
CCOC(=O)CCN(Cc1sccc1C)S(=O)(=O)c1ccc(F)cc1	–	–	3.79	–	–	·
Cc1onc(-c2ccccc2)c1C(=O)N1CCN(S(=O)(=O)c2ccc3c(c2)OCCO3)CC1	–	–	–	–	–	–
CCn1c(CNc2cccc(Cl)c2)nnc1SCC(=O)OC1CCCCC1	–	–	·	–	·	–
COc1cc2nc(-c3ccc(Br)o3)oc(=O)c2cc1OC	–	–	–	–	–	–
Cc1nn(C(C)C(=O)Nc2sc3c(c2C#N)CCCC3)c(C)c1[N+](=O)[O-] (stereo not given)	·	–	–	–	-3.3	·
O=C(CCC(=O)NC1CCCCCC1)Nc1nnc(C(F)(F)F)s1	–	–	–	–	–	·
CCN(CC)S(=O)(=O)c1ccc2c(c1)nc(CCC(=O)Nc1ccccc1Cc1ccccc1)n2CC	·	–	–	–	-4.42	·
Cc1ccc(C(=O)Nc2nc(=O)n(C(=O)c3ccccc3Cl)s2)cc1	–	–	–	–	-6.1	·
CC(=O)COc1ncn(-c2ccccc2)n1	–	–	–	–	-4.4	·
Cc1ccc(-c2nnn(CC(=O)N(Cc3cccs3)C(C(=O)NC3CCCC3)c3ccncc3)n2)cc1 (stereo not given)	–	·	–	·	–	·
CCOC(=O)c1c(-c2ccccc2)nnn1-c1nc(OCC)nc(N2CCCCC2)n1	–	–	1.81	–	-7.63	–
Cn1c(=O)c2c(nc(CN3CCN(c4ccccc4F)CC3)n2CCCc2ccccc2)n(C)c1=O	–	·	–	·	–	·
Cc1ccc2nsnc2c1S(=O)(=O)N1CCN(CCc2ccccc2)CC1	–	–	4.3	–	–	–
COc1ccc(S(=O)(=O)NC(C)C(=O)O)cc1 (stereo not given)	–	–	–	–	–	·
CCOc1cc(C2C(C(=O)OC(C)C)=C(C)N=C3SCCC(=O)N32)ccc1OC(C)=O (stereo not given)	–	–	–	39	–	–
N#Cc1nc(COc2ccc(F)cc2)oc1N1CCCC1	–	–	–	–	–	–
O=C(Nc1cccc(Cl)c1)N1CCN(C/C=C/c2ccccc2)CC1	–	40	–	–	-6	–
CC1=C(C(=O)Nc2ccc(F)cc2)C(c2cccc(C)c2)n2nc(CCCO)nc2N1 (stereo not given)	–	–	–	–	–	–
CCCCSc1nc(O)c(C2OC(=O)c3c2ccc(OC)c3OC)c(=O)n1C (stereo not given)	–	–	–	–	–	–
COc1cccc(N(CC(=O)NCc2cccnc2)S(C)(=O)=O)c1	–	–	·	–	–	–
CCOc1nc(NC2CCCCC2)nc(NC(C)(C)C)n1	–	·	–	·	-5.3	·

Screening data as filed in PubChem BioAssay.
